# Data published in PubChem BioAssay (Tox21).
# Records with an inconclusive call do not appear. A call without a number means that no potency is given here. Values without a mark were called inactive. The source made the active and inactive calls. The call rests on the fitted dose curve; in most records, active means well fitted cell-killing curve with a large enough effect in the repeat runs; inconclusive means weak or mixed curves, or effect the other way; inactive means flat fitted curve, though single readings scatter.
# Experiment: qHTS RealTime-Glo MT Cell Viability Assay in HEK293 cells - 24 hour (AID 1224886); further: potency means the concentration at half of the fitted maximal effect; on activity change, negative = cytotoxicity: top concentration of the series differs between compounds
# Conditions: RealTime-Glo luminescence; series mostly up to 76.8 µM
# Summary of the method: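 Luminescence generated by NanoLuc from substrate produced by living HEK293 cells served as the viability signal. Each value reflects the reading at its stated time point during continuous 40 h compound exposure at 37 C.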
# Further: nearly all actives have a fitted effect of over 50% in size.
SMILES,Potency,"activity change, negative = cytotoxicity"
CN1Cc2cc(C(=O)N3CCC(C4CCNCC4)CC3)ccc2NC(CC(=O)O)C1=O (stereo not given),inactive,
CC(=O)NO,inactive,
CC(=O)[O][Al][O]C(C)=O,inactive,
Cc1nn(C)c(Oc2ccccc2)c1/C=N/OCc1ccc(C(=O)OC(C)(C)C)cc1,4.9 nM (active),
O=C1OC(CN2CCOCC2)CN1/N=C/c1ccc([N+](=O)[O-])o1 (stereo not given),inactive,
COCCCN1CCC(NC(=O)c2cc(Cl)c(N)c3c2OCC3)CC1,inactive,
C1CCCNCCC1,inactive,
CCC(Cl)CCC(Cl)C(Cl)CC(Cl)C(Cl)C(Cl)CCl (stereo not given),inactive,
CCCCC(CC)COC(=O)COc1ccc(Cl)cc1Cl (stereo not given),inactive,
CCC(C)O (stereo not given),inactive,
C[C@@H](c1ncncc1F)C(O)(Cn1cncn1)c1ccc(F)cc1F (stereo not given in full),inactive,
CC(C)(C)OCC1CO1 (stereo not given),inactive,
COS(=O)(=O)C(F)(F)F,inactive,
C[Si](C)(CCCN)O[Si](C)(C)CCCN,inactive,
O=C1OC(=O)C2C3C=CC(C3)C12 (stereo not given),inactive,
CC(C)(C)Cl,inactive,
Cc1ccc(C(C)OC(=O)C2(C)CCC(C(=O)O)C2(C)C)cc1 (stereo not given),inactive,
CC(CSC(=O)c1ccccc1)C(=O)N1C[C@@H](Sc2ccccc2)C[C@H]1C(=O)O (stereo not given in full),,-5.81% [at 15.8 µM]

SMILES,Potency,"activity change, negative = cytotoxicity"
O=C(NCCO[N+](=O)[O-])c1cccnc1,inactive,
CN(C)CCN(Cc1ccsc1)c1ccccn1,inactive,
Nc1cc(C(=O)O)c(O)c(S(=O)(=O)O)c1,inactive,
O=S(c1cc(Cl)cc(Cl)c1O)c1cc(Cl)cc(Cl)c1O,inactive,
COC(=O)c1ccc(I)cc1S(=O)(=O)NC(=O)Nc1nc(C)nc(OC)n1,inactive,
C[C@H]1C[C@H]2[C@@H]3CCC4=CC(=O)C=C[C@]4(C)[C@@]3(Cl)[C@@H](O)C[C@]2(C)[C@@]1(O)C(=O)CO,inactive,
CC(C)Nc1ccc(NC(C)C)c2c1C(=O)c1ccccc1C2=O,inactive,
CC(C)OC(=O)C(C)N(C(=O)c1ccccc1)c1ccc(F)c(Cl)c1 (stereo not given),inactive,
CC(C)(CO)[N+](=O)[O-],inactive,
COc1ccc(C(=O)N2CCN(CC(=O)N3CCOCC3)CC2)cc1,inactive,
O=C(O)c1ccccc1Cl,inactive,
CCCCCCCC#N,inactive,
CCCCc1ncc(/C=C(\Cc2cccs2)C(=O)O)n1Cc1ccc(C(=O)O)cc1,inactive,
CC1(c2ccccc2)OC(C(=O)O)=CC1=O (stereo not given),inactive,
NC(N)=NCCC[C@H](N)C(=O)O,,4.77% [at 6.97 µM]
CC/C=C\CCOC(=O)CC,inactive,
CN1CCN(C(c2ccccc2)c2ccccc2)CC1,inactive,

# Experiment: qHTS RealTime-Glo MT Cell Viability Assay in HEK293 cells - 8 hour (AID 1224887); further: top concentration of the series differs between compounds
# Conditions: RealTime-Glo luminescence; series mostly up to 76.8 µM
# Summary of the method: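 Luminescence readout at each listed time point; HEK293, 600 cells/well, RealTime-Glo MT reagent added with cells; compounds pinned (23 nL in DMSO) after 5 h at 37 C; continuous culture at 37 C.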
SMILES,Potency,"activity change, negative = cytotoxicity"
CN1Cc2cc(C(=O)N3CCC(C4CCNCC4)CC3)ccc2NC(CC(=O)O)C1=O (stereo not given),inactive,
CC(=O)NO,inactive,
CC(=O)[O][Al][O]C(C)=O,inactive,
Cc1nn(C)c(Oc2ccccc2)c1/C=N/OCc1ccc(C(=O)OC(C)(C)C)cc1,inactive,
O=C1OC(CN2CCOCC2)CN1/N=C/c1ccc([N+](=O)[O-])o1 (stereo not given),inactive,
COCCCN1CCC(NC(=O)c2cc(Cl)c(N)c3c2OCC3)CC1,inactive,
C1CCCNCCC1,inactive,
CCC(Cl)CCC(Cl)C(Cl)CC(Cl)C(Cl)C(Cl)CCl (stereo not given),inactive,
CCCCC(CC)COC(=O)COc1ccc(Cl)cc1Cl (stereo not given),inactive,
CCC(C)O (stereo not given),inactive,
C[C@@H](c1ncncc1F)C(O)(Cn1cncn1)c1ccc(F)cc1F (stereo not given in full),inactive,
CC(C)(C)OCC1CO1 (stereo not given),inactive,
COS(=O)(=O)C(F)(F)F,inactive,
C[Si](C)(CCCN)O[Si](C)(C)CCCN,inactive,
O=C1OC(=O)C2C3C=CC(C3)C12 (stereo not given),inactive,
CC(C)(C)Cl,inactive,
Cc1ccc(C(C)OC(=O)C2(C)CCC(C(=O)O)C2(C)C)cc1 (stereo not given),inactive,
CC(CSC(=O)c1ccccc1)C(=O)N1C[C@@H](Sc2ccccc2)C[C@H]1C(=O)O (stereo not given in full),,-4.84% [at 15.8 µM]

SMILES,Potency,"activity change, negative = cytotoxicity"
O=C(NCCO[N+](=O)[O-])c1cccnc1,inactive,
CN(C)CCN(Cc1ccsc1)c1ccccn1,inactive,
Nc1cc(C(=O)O)c(O)c(S(=O)(=O)O)c1,inactive,
O=S(c1cc(Cl)cc(Cl)c1O)c1cc(Cl)cc(Cl)c1O,inactive,
COC(=O)c1ccc(I)cc1S(=O)(=O)NC(=O)Nc1nc(C)nc(OC)n1,inactive,
C[C@H]1C[C@H]2[C@@H]3CCC4=CC(=O)C=C[C@]4(C)[C@@]3(Cl)[C@@H](O)C[C@]2(C)[C@@]1(O)C(=O)CO,inactive,
CC(C)Nc1ccc(NC(C)C)c2c1C(=O)c1ccccc1C2=O,inactive,
CC(C)OC(=O)C(C)N(C(=O)c1ccccc1)c1ccc(F)c(Cl)c1 (stereo not given),inactive,
CC(C)(CO)[N+](=O)[O-],inactive,
COc1ccc(C(=O)N2CCN(CC(=O)N3CCOCC3)CC2)cc1,inactive,
O=C(O)c1ccccc1Cl,inactive,
CCCCCCCC#N,inactive,
CCCCc1ncc(/C=C(\Cc2cccs2)C(=O)O)n1Cc1ccc(C(=O)O)cc1,inactive,
CC1(c2ccccc2)OC(C(=O)O)=CC1=O (stereo not given),inactive,
NC(N)=NCCC[C@H](N)C(=O)O,,6.66% [at 6.97 µM]
CC/C=C\CCOC(=O)CC,inactive,
CN1CCN(C(c2ccccc2)c2ccccc2)CC1,inactive,
